Activity calls are given as the source filed them. How the source made its calls: active means hit-call score of the fitted dose curve at least 0.9, where 1 is the maximum; inactive means score below 0.9.
Legend:
[1] = ATG_CRE_CIS: Attagene CIS-FACTORIAL HepG2 Assay for human cAMP Responsive Element (CRE) binding protein 3 (AID 2282926); details: HepG2 CRE cis-reporter, Attagene multiplexed mRNA; actives raise or lower the signal
Procedure, shortened: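 Multiplexed transcription-unit reporters transfected into HepG2; 24 h dosing; RT-PCR/capillary electrophoresis fluorescence read-out; bidirectional fit vs DMSO.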

[2] = molecular target: CCAAT/enhancer-binding protein beta (Homo sapiens) (UniProt P17676); experiment: ATG_C_EBP_CIS: Attagene CIS-FACTORIAL HepG2 Assay for human CCAAT/Enhancer Binding Protein (C/EBP) beta (AID 2282927); details: HepG2 Attagene cis-factorial transcription factor reporter; actives raise or lower the signal
Procedure, shortened: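 RT-PCR/capillary electrophoresis fluorescence of reporter mRNA, 24 h post-dose, in HepG2 cells carrying transfected cis-promoter reporter units. Bidirectional curve fitting against DMSO baseline captures gain or loss of signal.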

[3] = ATG_CMV_CIS: Attagene CIS-FACTORIAL HepG2 Assay for human CMV (Internal Marker) (AID 2282928); details: HepG2 CMV promoter reporter, transcription factor profiling; actives raise or lower the signal;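 further: endpoint acts as a background internal control marker rather than a target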
Procedure, shortened: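 HepG2 cells transiently transfected with multiple cis-regulated reporter units; 24 h compound exposure. Reporter mRNA quantified by RT-PCR, 6-FAM primer-extension labeling, HpaI digestion and capillary electrophoresis; bidirectional fitting against DMSO baseline.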

[4] = molecular target: Aryl hydrocarbon receptor (Homo sapiens) (UniProt P35869); experiment: ATG_Ahr_CIS: Attagene CIS-FACTORIAL HepG2 Assay for human Aryl Hydrocarbon Receptor (Ahr) (AID 2282930); details: HepG2 AhR cis-factorial reporter transcription; actives raise or lower the signal
Procedure, shortened: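 HepG2 cells transiently transfected with cis-element-driven multiplexed reporter transcription units; endogenous transcription factor activity measured as reporter mRNA 24 h after dosing. RT-PCR, 6-FAM labelling, HpaI digestion, capillary electrophoresis; bidirectional fitting versus DMSO baseline.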

[5] = ATG_AP_1_CIS: Attagene CIS-FACTORIAL HepG2 Assay for human Activator Protein 1 (AP-1) (AID 2282931); details: HepG2 Attagene cis-factorial AP-1 reporter mRNA; actives raise or lower the signal
Procedure, shortened: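 Endogenous transcription-factor activity in human HepG2 liver cells is read through a cis-promoter reporter transcript, sampled 24 h after dosing. Detection uses RT-PCR with capillary electrophoresis; values come from bidirectional fitting relative to DMSO.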

[6] = ATG_AP_2_CIS: Attagene CIS-FACTORIAL HepG2 Assay for human Activator Protein 2 (AP-2) (AID 2282932); details: HepG2 AP-2 cis-reporter, Attagene transcription factor profiling; actives raise or lower the signal
Procedure, shortened: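 HepG2 cells were transiently transfected with multiple cis-promoter reporter transcription units and dosed for 24 h. Reporter mRNA was measured by RT-PCR with capillary electrophoresis fluorescence; bidirectional fits relative to DMSO baseline.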

[7] = ATG_BRE_CIS: Attagene CIS-FACTORIAL HepG2 Assay for human Bone Morphogenetic Protein (BMP) Response Element (BRE) (AID 2282933); details: HepG2 BMP response element reporter, Attagene transcription factor profiling; actives raise or lower the signal
Procedure, shortened: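 A HepG2 multiplex reporter system measured inducible reporter mRNA 24 h post-dosing. Detection: RT-PCR, 6-FAM primer extension, HpaI digestion, capillary electrophoresis. Activity fitted bidirectionally relative to DMSO.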

[8] = molecular target: Retinoic acid receptor alpha (Homo sapiens) (UniProt P10276); experiment: ATG_DR5_RAR_CIS: Attagene CIS-FACTORIAL HepG2 Assay for human Retinoic Acid Receptor Alpha (RARE), DR5 submotif (AID 2282934); details: HepG2 Attagene cis-factorial RARE DR5 reporter, mRNA; actives raise or lower the signal;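 on AC50: reporter responds to endogenous RAR alpha beta and gamma in HepG2 not RARA alone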
Procedure, shortened: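 HepG2 cells transiently transfected with multiplexed reporter units under cis (DR5 RARE) promoters, so endogenous transcription factor activity is measured. After 24 h compound exposure, reporter mRNA is quantified by RT-PCR with fluorescent labelling and capillary electrophoresis; bidirectional fitting versus DMSO.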

[9] = molecular target: Transcription factor E2F1 (Homo sapiens) (UniProt Q01094); experiment: ATG_E2F_CIS: Attagene CIS-FACTORIAL HepG2 Assay for human E2F Transcription Factor 1 (AID 2282935); details: HepG2 Attagene cis-reporter, E2F reporter RNA transcripts; actives raise or lower the signal
Procedure, shortened: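 HepG2 cells transiently transfected with multiplexed cis-element reporter units, dosed for 24 h. Reporter mRNA measured by RT-PCR, 6-FAM primer-extension labeling, HpaI digestion and capillary electrophoresis; bidirectional fit versus DMSO baseline.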

[10] = ATG_E_Box_CIS: Attagene CIS-FACTORIAL HepG2 Assay for human Enhancer Box (E-box) (AID 2282936); details: HepG2 E-box cis-reporter transcription, actives raise or lower the signal
Procedure, shortened: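 HepG2 cells transiently transfected with multiplexed cis-element reporter units sensing endogenous transcription factor activity; 24 h compound exposure. Reporter mRNA measured by RT-PCR, 6-FAM primer extension, HpaI digestion and capillary electrophoresis; bidirectional fit versus DMSO.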

[11] = ATG_M_61_CIS: Attagene CIS-FACTORIAL HepG2 Assay for M61 Transcription Factor (Internal Marker) (AID 2282937); details: HepG2 Attagene CIS-FACTORIAL M61 internal marker reporter; actives raise or lower the signal
Procedure, shortened: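 Cells were transfected with reporter units under cis-regulatory promoters, treated with chemicals for 24 h, then lysed for RNA. Reporter transcripts were quantified by RT-PCR and capillary electrophoresis, and activity was fitted bidirectionally against DMSO.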

[12] = ATG_EGR_CIS: Attagene CIS-FACTORIAL HepG2 Assay for human Early Growth Response 1 (EGR1) (AID 2282938); details: HepG2 Attagene CIS-FACTORIAL EGR reporter mRNA; actives raise or lower the signal
Procedure, shortened: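 Endogenous TF activity in HepG2 liver cells was gauged through cis-promoter reporter constructs transiently transfected. After 24 h dosing, reporter mRNA was quantified by RT-PCR and capillary electrophoresis, and curves fitted in both directions versus DMSO.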

[13] = ATG_M_19_CIS: Attagene CIS-FACTORIAL HepG2 Assay for M19 Transcription Factor (Internal Marker) (AID 2282939); details: HepG2 Attagene CIS-FACTORIAL M19 internal marker reporter; actives raise or lower the signal
Procedure, shortened: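 Chemical-treated HepG2 (24 h) with MRTU constructs; reporter transcripts detected by fluorescent RT-PCR fragment analysis on capillary electrophoresis. Internal background marker, DMSO as baseline.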

[14] = ATG_ERE_CIS: Attagene CIS-FACTORIAL HepG2 Assay for Estrogen Response Element (ERE) (AID 2282940); details: HepG2 ERE cis-reporter, Attagene RNA transcript; actives raise or lower the signal
Procedure, shortened: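 Human liver cells (HepG2) bearing transiently transfected, promoter-regulated reporter units were exposed 24 h. Reporter mRNA induction was detected by capillary electrophoresis of labelled RT-PCR products and fitted bidirectionally to DMSO.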

[15] = ATG_Ets_CIS: Attagene CIS-FACTORIAL HepG2 Assay for human Erythroblast Transformation Specific (ETS) (AID 2282941); details: HepG2 ETS cis-reporter transcription, actives raise or lower the signal
Procedure, shortened: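 HepG2 cells transiently transfected with cis-promoter reporter transcription units were dosed for 24 h; reporter mRNA was measured by RT-PCR, 6-FAM primer extension, HpaI digestion and capillary electrophoresis, with bidirectional fitting against DMSO baseline.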

[16] = molecular target: Hepatocyte nuclear factor 3-beta (Homo sapiens) (UniProt Q9Y261); experiment: ATG_FoxA2_CIS: Attagene CIS-FACTORIAL HepG2 Assay for human Forkhead box A2 (FOXA2) (AID 2282942); details: HepG2 cis-reporter transcription factor activity, 24 h; actives raise or lower the signal
Procedure, shortened: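 Endogenous transcription factor activity was read in HepG2 cells carrying transiently transfected cis-promoter reporter units. After 24 h dosing, reporter mRNA was quantified by RT-PCR and capillary electrophoresis, and values fitted bidirectionally versus DMSO.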

[17] = ATG_FoxO_CIS: Attagene CIS-FACTORIAL HepG2 Assay for human Forkhead box O (FoxO) (AID 2282943); details: HepG2 Attagene cis-reporter, FoxO element, mRNA; actives raise or lower the signal
Procedure, shortened: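 HepG2 cells transiently transfected with cis-promoter-driven multiple reporter transcription units; 24 h after chemical dosing, reporter mRNA quantified by RT-PCR, fluorescent primer extension, HpaI digestion and capillary electrophoresis. Bidirectional fitting versus DMSO baseline.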

[18] = ATG_GATA_CIS: Attagene CIS-FACTORIAL HepG2 Assay for human GATA Binding Protein (AID 2282944); details: HepG2 GATA cis-element reporter, Attagene multiplex mRNA; actives raise or lower the signal
Procedure, shortened: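 Transfected cis-reporter HepG2 cells were treated with chemicals for 24 hours. Total RNA was then converted to cDNA, amplified with reporter-specific primers and analysed by fluorescent capillary electrophoresis, using DMSO-treated wells as baseline.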

[19] = ATG_GLI_CIS: Attagene CIS-FACTORIAL HepG2 Assay for human Zinc Finger Protein GLI1 (AID 2282945); details: HepG2, Attagene cis-factorial reporter mRNA, GLI element; actives raise or lower the signal
Procedure, shortened: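 HepG2 cells transiently transfected with cis-promoter multiplexed reporter units report endogenous transcription factor activity. After 24 h chemical exposure, reporter mRNA was quantified by RT-PCR, 6-FAM labelling, HpaI digestion and capillary electrophoresis, with bidirectional fitting against DMSO.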

[20] = ATG_DR4_LXR_CIS: Attagene CIS-FACTORIAL HepG2 Assay for human Liver X Receptor (LXR), DR4 submotif (AID 2282929); details: HepG2 Attagene DR4 cis-reporter, mRNA transcription; actives raise or lower the signal
Procedure, shortened: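 Cells were transfected with multiple reporter transcription units, exposed to chemicals for 24 hours, then lysed for RNA. Reporter mRNA induction was measured by RT-PCR with capillary electrophoresis detection and fitted in both directions relative to DMSO.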

Measured: AC50

Chain of Hepatocyte nuclear factor 3-beta (Homo sapiens) (Q9Y261 whole entry, looked up): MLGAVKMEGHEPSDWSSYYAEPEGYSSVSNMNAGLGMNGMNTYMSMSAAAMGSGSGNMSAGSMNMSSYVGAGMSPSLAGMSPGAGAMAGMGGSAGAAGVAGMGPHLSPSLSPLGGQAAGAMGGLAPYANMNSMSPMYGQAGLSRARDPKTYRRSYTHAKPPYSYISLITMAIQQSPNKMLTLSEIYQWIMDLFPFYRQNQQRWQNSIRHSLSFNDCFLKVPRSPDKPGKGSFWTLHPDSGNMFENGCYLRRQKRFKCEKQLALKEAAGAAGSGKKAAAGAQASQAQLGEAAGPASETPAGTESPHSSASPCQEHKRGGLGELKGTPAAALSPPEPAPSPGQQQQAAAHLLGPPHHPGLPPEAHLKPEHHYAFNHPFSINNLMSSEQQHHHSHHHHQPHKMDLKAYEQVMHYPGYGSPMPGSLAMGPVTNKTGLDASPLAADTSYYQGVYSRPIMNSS
Chain of CCAAT/enhancer-binding protein beta (Homo sapiens) (P17676 whole entry, looked up): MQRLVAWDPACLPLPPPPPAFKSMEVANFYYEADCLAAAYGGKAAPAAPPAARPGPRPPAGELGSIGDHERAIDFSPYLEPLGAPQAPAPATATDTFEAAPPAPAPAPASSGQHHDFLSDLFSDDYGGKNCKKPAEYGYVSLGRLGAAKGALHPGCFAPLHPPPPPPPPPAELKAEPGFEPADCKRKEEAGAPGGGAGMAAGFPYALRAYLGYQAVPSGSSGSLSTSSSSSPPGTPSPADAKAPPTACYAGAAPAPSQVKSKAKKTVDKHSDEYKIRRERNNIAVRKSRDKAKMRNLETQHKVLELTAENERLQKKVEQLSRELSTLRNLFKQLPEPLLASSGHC
Chain of Aryl hydrocarbon receptor (Homo sapiens) (P35869 whole entry, looked up): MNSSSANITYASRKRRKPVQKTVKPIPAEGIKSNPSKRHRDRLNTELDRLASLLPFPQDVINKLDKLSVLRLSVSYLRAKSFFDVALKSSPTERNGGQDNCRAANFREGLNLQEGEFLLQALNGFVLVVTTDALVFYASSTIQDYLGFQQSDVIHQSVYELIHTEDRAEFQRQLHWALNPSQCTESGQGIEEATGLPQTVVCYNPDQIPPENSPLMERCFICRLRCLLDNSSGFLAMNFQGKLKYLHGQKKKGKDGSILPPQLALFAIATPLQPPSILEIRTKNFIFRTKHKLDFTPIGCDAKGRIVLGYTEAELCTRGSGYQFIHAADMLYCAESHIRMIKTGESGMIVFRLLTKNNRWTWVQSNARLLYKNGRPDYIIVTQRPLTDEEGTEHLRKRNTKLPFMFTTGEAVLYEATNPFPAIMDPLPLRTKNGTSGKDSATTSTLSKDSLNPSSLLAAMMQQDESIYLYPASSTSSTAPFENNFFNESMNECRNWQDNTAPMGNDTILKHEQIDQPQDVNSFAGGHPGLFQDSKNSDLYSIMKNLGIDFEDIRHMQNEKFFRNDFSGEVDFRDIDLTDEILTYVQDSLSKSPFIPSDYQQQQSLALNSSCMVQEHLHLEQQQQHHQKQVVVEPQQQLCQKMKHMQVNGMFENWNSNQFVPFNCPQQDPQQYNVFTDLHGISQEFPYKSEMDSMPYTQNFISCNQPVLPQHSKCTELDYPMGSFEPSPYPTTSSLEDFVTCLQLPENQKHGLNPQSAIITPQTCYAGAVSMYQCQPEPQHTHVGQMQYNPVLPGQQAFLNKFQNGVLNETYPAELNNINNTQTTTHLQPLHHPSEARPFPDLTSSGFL
Chain of Retinoic acid receptor alpha (Homo sapiens) (P10276 whole entry, looked up): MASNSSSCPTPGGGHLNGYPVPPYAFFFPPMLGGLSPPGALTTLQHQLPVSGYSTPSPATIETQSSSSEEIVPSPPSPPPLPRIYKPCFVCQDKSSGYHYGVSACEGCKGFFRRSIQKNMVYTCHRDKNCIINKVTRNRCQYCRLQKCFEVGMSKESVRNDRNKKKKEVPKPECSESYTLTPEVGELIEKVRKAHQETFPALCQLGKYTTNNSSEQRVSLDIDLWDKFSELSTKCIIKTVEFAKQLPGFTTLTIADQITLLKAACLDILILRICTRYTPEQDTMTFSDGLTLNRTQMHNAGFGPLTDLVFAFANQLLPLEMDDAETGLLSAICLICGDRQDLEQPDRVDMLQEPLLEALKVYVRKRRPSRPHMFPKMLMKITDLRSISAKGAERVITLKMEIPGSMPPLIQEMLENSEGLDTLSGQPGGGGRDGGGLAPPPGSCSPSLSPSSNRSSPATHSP
Chain of Transcription factor E2F1 (Homo sapiens) (Q01094 whole entry, looked up): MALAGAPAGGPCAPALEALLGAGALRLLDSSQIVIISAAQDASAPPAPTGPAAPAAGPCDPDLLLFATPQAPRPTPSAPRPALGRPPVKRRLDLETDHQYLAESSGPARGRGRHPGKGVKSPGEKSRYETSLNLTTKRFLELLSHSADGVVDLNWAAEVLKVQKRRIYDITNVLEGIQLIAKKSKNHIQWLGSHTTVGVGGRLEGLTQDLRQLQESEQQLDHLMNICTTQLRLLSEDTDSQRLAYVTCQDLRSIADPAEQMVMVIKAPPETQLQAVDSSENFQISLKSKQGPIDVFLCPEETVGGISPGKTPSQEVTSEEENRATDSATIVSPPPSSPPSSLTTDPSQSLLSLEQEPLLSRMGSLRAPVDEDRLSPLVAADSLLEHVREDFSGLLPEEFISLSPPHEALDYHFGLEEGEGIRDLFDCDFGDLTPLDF

CC1=NC(C)OC1C (configuration not stated)
active: [3] 153 µM | [5] 100 µM
not listed: [20]
inactive: all other assays above

CCC(C)(C)C1CCCCC1OC(C)=O (configuration not stated)
active: [3] 155 µM | [5] 158 µM
not listed: [6] | [20]
inactive: all other assays above

C=C[Si](C)(C)O[Si](C)(C)C=C
not listed: [4] | [6]
inactive: all other assays above

Cc1cc(C)c(C)c(C)c1
not listed: [3] | [6] | [11]
inactive: all other assays above

C=C1C2CCC(C2)C1(C)C (configuration not stated)
not listed: [3] | [6]
inactive: all other assays above

CC1OC1C1CCC2(C)OC2C1 (configuration not stated)
not listed: [3] | [10]
inactive: all other assays above

CC(CC=O)c1ccccc1 (configuration not stated)
active: [20] 71.7 µM | [4] 123 µM | [5] 131 µM | [14] 112 µM
not listed: [3]
inactive: all other assays above

O=C(c1ccc(O)cc1)c1ccc(O)cc1O
active: [7] 100 µM | [14] 0.84 µM
not listed: [3] | [19]
inactive: all other assays above

NCCCN1CCN(CCCN)CC1
not listed: [3] | [8] | [12]
inactive: all other assays above

C=CC(C)(CCC=C(C)C)OC(=O)CC(C)C (configuration not stated)
active: [3] 75.3 µM | [5] 119 µM | [14] 74.1 µM
not listed: [4] | [15] | [16] | [18] | [20]
inactive: all other assays above

CCOC(=O)c1ccccc1C(=C1C=C(Br)C(=O)C(Br)=C1)c1cc(Br)c(O)c(Br)c1
active: [1] 25.4 µM | [2] 18.8 µM | [20] 21.5 µM | [4] 26.2 µM | [6] 49.9 µM | [7] 109 µM | [8] 21.3 µM | [10] 108 µM | [12] 33.4 µM | [16] 43.6 µM | [17] 47.6 µM | [19] 37.7 µM
inactive: [9] | [11] | [13] | [14] | [18]

CCO[Si](C)(OCC)OCC
not listed: [3] | [5] | [8]
inactive: all other assays above

[Cl][In]([Cl])[Cl]
active: [14] 163 µM
not listed: [3] | [16] | [20]
inactive: all other assays above

NC(=O)OCC(COC(N)=O)c1ccccc1
not listed: [3]
inactive: all other assays above

Reference: PubChem BioAssay (EPA / NIEHS)
